{
  "source": "PubChem BioAssay (NCI)",
  "note": "The panel holds about 83,000 compounds, 20% with a hit somewhere; the sample as a whole holds those more often.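 Plates (96-well) were seeded with cells, treated with compound at one concentration, and incubated for 48 hours before percent growth was determined.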 Calls of active or inactive are those of the source. Rule for the calls: active = growth percent below 10; inactive = the rest.",
  "data": [
    {"system": "MOLT-4 leukemia", "assay": "NCI-60 one-dose screen, 48 h (100 = growth as untreated, 0 = no growth, -100 = all killed)", "conditions": "10 µM unless noted", "values": [
      {"smiles": "O=C(Oc1ccccc1)c1ccccc1Cl", "growth": "110% (inactive)"},
      {"smiles": "COc1ccc(-c2nc(SCC(C)C)nc(Nc3ccc(C(=O)O)cc3)c2C#N)cc1", "growth": "82.7% (inactive)"},
      {"smiles": "C[C@@H](c1ccc2c(c1)[nH]c1ccc(Cl)cc12)c1nc2ccccc2[nH]1", "growth": "92.4% (inactive)"},
      {"smiles": "Cc1nnc(/N=C2\\NC(=O)/C(=C/C=C/c3ccccc3)S2)s1", "growth": "43.7% (inactive)"},
      {"smiles": "CCOc1ccccc1/C=N\\N=C(N/N=C/c1ccccc1OCC)N/N=C/c1ccccc1OCC", "growth": "27.7% (inactive)"},
      {"smiles": "CCOC(=O)CSSCC(=O)OCC", "growth": "90.3% (inactive)"},
      {"smiles": "O=C(O)c1ccc(Br)nc1", "growth": "99.8% (inactive)"},
      {"smiles": "O=C(O)c1ccc(-c2nn(-c3ccc(C(=O)O)cc3)cc2CNc2ccc(Br)cc2)cc1", "growth": "118% (inactive)"},
      {"smiles": "NC(N)=N/N=C/c1cccc(Br)c1", "growth": "91.2% (inactive)"},
      {"smiles": "C=CCNC(=S)NNc1ccc([N+](=O)[O-])cn1", "growth": "99.4% (inactive)"},
      {"smiles": "CCCC(=O)Nc1ccccc1C(=O)O", "growth": "98.6% (inactive)"},
      {"smiles": "O=C(/C=C1\\C(=O)N(Cc2ccc([N+](=O)[O-])cc2)c2ccccc21)c1ccc(OCCN2CCCCC2)cc1", "growth": "-26.5% (active)"},
      {"smiles": "COc1cc2cc3cc4cc(OC)c(OC)cc4c(C)[n+]3cc2cc1OC", "note": "(tested in a mixture with another compound)", "growth": "40.1% (inactive)"},
      {"smiles": "COc1ccc(-c2nc(N)n(C(=S)Nc3ccccc3)n2)cc1", "growth": "98.5% (inactive)"},
      {"smiles": "Nc1ccc(N=Nc2ccccc2)c2cc(S(=O)(=O)O)ccc12", "growth": "106% (inactive)"},
      {"smiles": "O=C(C(=O)N1CCOCC1)c1ccc(O[C@H]2O[C@H](CO)[C@@H](O)[C@H](O)[C@@H]2O)cc1", "growth": "103% (inactive)"},
      {"smiles": "O=C(/C=C1\\C(=O)N(Cc2ccccc2)c2ccccc21)c1ccc(OCCN2CCCCC2)cc1", "growth": "9.65% (active)"},
      {"smiles": "CCCCCCNC(=O)Oc1ccc(/C(=C(/C)Cc2ccc(OC)cc2)c2ccc(OCCN(C)C)cc2)cc1", "growth": "30.7% (inactive)"},
      {"smiles": "COc1ccc(-c2nc(SCC(C)C)nc(Nc3ccc(C)cc3)c2C#N)cc1", "growth": "81.6% (inactive)"},
      {"smiles": "CCOC(=O)C1CCCN1C(=O)C1(NC(C)=O)CCCC1", "note": "(centres undefined)", "growth": "116% (inactive)"},
      {"smiles": "CCOC(=O)C1=NN(c2ccccc2)C2=NC(=O)/C(=C\\c3cn(-c4ccccc4)nc3-c3cc4ccccc4o3)C(=O)N12", "growth": "96.3% (inactive)"},
      {"smiles": "CC1=C(C)C[C@]2(C(=O)O[C@H]3CCCC[C@@H]32)[S@](=O)C1", "growth": "105% (inactive)"},
      {"smiles": "CC(=N\\N=C(N)N)/C(=N/N=C(N)N)c1ccccc1", "growth": "48.9% (inactive)"},
      {"smiles": "O=C1/C(=C\\c2cn(-c3nc(N4CCOCC4)nc(N4CCOCC4)n3)c3ccccc23)c2ccccc2N1c1c(Cl)cccc1Cl", "growth": "60.5% (inactive)"},
      {"smiles": "Cc1ccc(CC(=O)O)c(C)c1", "growth": "105% (inactive)"},
      {"smiles": "N=C(N)N=Nc1ccc(NN=C(N)N)cc1", "growth": "105% (inactive)"},
      {"smiles": "CCCNC(=O)Oc1ccc(/C(=C(/C)Cc2ccc(OC)cc2)c2ccc(OCCN3CCCCC3)cc2)cc1", "growth": "70.9% (inactive)"},
      {"smiles": "CCCCN(CCCC)CCCNc1c2c(nc3ccc(Cl)cc13)CCCC2", "growth": "94.9% (inactive)"},
      {"smiles": "CCCCCCCCCCN1CC2CCCCC2C1", "note": "(centres undefined)", "growth": "50.2% (inactive)"},
      {"smiles": "N=C(N)N=Nc1ccc(NN=C(N)N)c2ccccc12", "growth": "97.1% (inactive)"},
      {"smiles": "Cc1c(Cc2ccccc2)c(=O)oc2c(C)c(OCC(=O)n3nc(C#N)cc3N)ccc12", "growth": "98.5% (inactive)"},
      {"smiles": "CC(=O)OCC1O[C@@H](OC(C)=O)[C@@H](NC(=O)NS(=O)(=O)c2ccccc2)C(OC(C)=O)[C@@H]1OC(C)=O", "note": "(some centres undefined)", "growth": "98.6% (inactive)"},
      {"smiles": "CC(=O)Nc1nc(C)c(C(=O)N/N=C/N2CCCCC2)s1", "growth": "130% (inactive)"},
      {"smiles": "Cc1ccc(NCc2cn(-c3ccc(C(=O)O)cc3)nc2-c2ccc(C(=O)O)cc2)cc1", "growth": "105% (inactive)"},
      {"smiles": "CC(C)CSc1nc(-c2ccc(F)cc2)c(C#N)c(N2CCCCC2)n1", "growth": "95.3% (inactive)"},
      {"smiles": "COc1ccc(/C=N/c2cc(C(C)(C)C)nn2-c2ccccc2)cc1", "growth": "96% (inactive)"},
      {"smiles": "CC[C@H](Nc1ncnc2nc[nH]c12)c1nc2cccc(NCc3ccc(C(=O)NO)nc3)c2c(=O)n1-c1ccccc1", "growth": "15% (inactive)"},
      {"smiles": "COc1ccc(CN2C(=O)/C(=C\\C(=O)c3ccc(OCCN4CCCC4)cc3)c3ccccc32)cc1", "growth": "5.57% (active)"},
      {"smiles": "CCC(C)C1NC(=O)C(CC(C)C)NC(=O)C(C)NC(=O)C(C(C)C)NC(=O)C(CCCCN)NC(=O)C(CC(C)C)NC(=O)C(C(C)C)NC(=O)[C@H](C)NC(=O)C(C(C)CC)NC(=O)C(CCCN=C(N)N)NC(=O)C(CCCCN)NC(=O)C(CCCN=C(N)N)NC(=O)C(CCCCN)NC(=O)C([C@H](C)CC)NC(=O)C(CCCCN)NC1=O", "note": "(some centres undefined)", "growth": "-6.28% (active)"}
    ]}
  ]
}
